According to PubChem BioAssay AID2073 (Sanford-Burnham Center for Chemical Genomics, 2009):
The campaign covered roughly 290,000 compounds. About 570 (0.2%) were called active. About 1% were inconclusive and are not listed. No stated cut-off is given here; in the data, active means inhibition mostly above about 51% (no sharp cut-off); inconclusive means no clear call, values can overlap the other calls; inactive means mostly below about 53%. The list comes from a sample in which actives are over-represented; it also holds similar structures and randomly drawn compounds.

Target: Voltage-dependent N-type calcium channel subunit alpha-1B (Homo sapiens) (UniProt Q00975)
Test: inhibitors of Mint1-CaV2.2 protein interaction, biochemical, HTRF (AID 2073)
Conditions: at 20 µM, stronger effect = higher value
[1] = measured here: average of repeat tests

Sequence of Voltage-dependent N-type calcium channel subunit alpha-1B (Homo sapiens) (Q00975 whole entry, looked up): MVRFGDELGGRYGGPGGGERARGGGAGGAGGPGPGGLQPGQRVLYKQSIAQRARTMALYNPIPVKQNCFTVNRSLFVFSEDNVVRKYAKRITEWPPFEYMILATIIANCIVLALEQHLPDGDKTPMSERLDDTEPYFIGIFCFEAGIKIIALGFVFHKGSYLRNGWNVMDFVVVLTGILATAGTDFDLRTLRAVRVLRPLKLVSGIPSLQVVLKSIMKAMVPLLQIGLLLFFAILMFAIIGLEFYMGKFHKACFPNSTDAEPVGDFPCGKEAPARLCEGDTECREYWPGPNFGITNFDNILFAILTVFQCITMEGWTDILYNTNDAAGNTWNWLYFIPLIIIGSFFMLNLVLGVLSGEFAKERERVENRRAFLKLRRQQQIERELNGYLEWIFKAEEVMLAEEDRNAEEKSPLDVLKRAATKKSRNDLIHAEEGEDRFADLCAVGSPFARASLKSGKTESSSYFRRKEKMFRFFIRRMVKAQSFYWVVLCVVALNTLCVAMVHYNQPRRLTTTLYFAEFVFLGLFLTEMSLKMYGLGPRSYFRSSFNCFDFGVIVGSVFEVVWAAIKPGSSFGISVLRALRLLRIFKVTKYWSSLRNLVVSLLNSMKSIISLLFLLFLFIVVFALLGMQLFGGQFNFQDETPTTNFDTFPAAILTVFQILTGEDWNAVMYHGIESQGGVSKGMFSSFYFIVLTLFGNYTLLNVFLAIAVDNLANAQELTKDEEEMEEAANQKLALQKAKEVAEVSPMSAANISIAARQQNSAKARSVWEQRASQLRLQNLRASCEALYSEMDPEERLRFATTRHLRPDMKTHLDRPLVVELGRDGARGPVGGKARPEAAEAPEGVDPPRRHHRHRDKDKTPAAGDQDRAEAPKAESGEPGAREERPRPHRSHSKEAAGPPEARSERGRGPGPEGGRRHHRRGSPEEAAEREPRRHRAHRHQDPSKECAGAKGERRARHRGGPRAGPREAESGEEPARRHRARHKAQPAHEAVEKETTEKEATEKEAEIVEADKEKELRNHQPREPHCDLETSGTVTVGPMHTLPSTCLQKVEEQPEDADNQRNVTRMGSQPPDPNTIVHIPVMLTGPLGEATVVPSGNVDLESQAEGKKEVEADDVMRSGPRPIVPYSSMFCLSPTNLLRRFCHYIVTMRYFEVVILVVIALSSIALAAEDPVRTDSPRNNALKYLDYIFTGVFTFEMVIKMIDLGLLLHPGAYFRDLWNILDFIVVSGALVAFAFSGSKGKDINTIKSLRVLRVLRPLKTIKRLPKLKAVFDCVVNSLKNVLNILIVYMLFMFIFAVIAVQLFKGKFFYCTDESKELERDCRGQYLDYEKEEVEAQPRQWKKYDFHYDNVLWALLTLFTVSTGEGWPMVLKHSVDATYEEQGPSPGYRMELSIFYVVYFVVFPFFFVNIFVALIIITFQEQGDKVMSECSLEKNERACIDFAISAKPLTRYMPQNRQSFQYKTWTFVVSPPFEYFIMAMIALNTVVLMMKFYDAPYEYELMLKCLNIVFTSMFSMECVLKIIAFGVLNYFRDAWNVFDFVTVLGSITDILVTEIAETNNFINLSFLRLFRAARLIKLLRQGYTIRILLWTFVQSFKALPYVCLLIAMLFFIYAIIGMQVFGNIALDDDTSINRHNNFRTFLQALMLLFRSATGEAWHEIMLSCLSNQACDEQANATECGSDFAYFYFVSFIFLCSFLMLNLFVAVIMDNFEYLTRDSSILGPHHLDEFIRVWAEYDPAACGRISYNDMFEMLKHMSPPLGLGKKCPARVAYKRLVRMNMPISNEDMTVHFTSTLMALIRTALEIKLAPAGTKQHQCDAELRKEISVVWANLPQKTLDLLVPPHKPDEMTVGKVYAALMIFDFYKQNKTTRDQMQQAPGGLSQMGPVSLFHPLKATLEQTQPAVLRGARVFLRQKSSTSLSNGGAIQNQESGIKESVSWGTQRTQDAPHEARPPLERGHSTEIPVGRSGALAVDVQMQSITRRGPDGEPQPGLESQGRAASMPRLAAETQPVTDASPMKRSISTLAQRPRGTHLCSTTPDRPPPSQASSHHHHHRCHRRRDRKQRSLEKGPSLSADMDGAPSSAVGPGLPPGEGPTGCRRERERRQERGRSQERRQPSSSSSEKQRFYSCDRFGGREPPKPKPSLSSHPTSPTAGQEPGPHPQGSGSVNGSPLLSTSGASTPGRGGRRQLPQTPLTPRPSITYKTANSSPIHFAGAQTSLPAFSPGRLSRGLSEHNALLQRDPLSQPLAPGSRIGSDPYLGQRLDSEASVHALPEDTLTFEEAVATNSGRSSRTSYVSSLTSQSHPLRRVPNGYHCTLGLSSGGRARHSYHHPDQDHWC

**Q.** For `CCCCc1nc2sc3c(=O)n(N)cnc3c2c2c1CCCC2`, which inhibition is on record?
**A.** 8.9% (inactive)

**Q.** With `COc1ccc(/C=C/c2ccc3c(Br)ccc(O)c3n2)cc1` as the molecule, how does the inhibition read?
**A.** 32.5% (inactive)

**Q.** For `CCc1ccccc1NS(=O)(=O)c1cccc2nsnc12`, which inhibition is on record?
**A.** 4.2% (inactive)

**Q.** Which inhibition does the source give for `Cc1cc(-c2cc(C(=O)O)c3ccccc3n2)c(C)s1` here?
**A.** 9.2% (inactive)

**Q.** `CCN1CCN(CCCNC(=O)Cn2nc(C)n3nc(-c4ccccc4)cc3c2=O)CC1` was tested. Which inhibition did it give?
**A.** 12.1% (inactive)

**Q.** For `Cc1cc(C)cc(Nc2nc(-c3ccc(S(=O)(=O)N4CCCC4)cc3)cs2)c1`, which inhibition is on record?
**A.** 67.2% (active)

**Q.** Which inhibition does the source give for `N#CC1=C(N)SC(N)=C(C#N)C1c1ccc([N+](=O)[O-])cc1` here?
**A.** 68.2% (inactive)

**Q.** What about the inhibition [1] of the same molecule?
**A.** 5%

**Q.** `COc1cccc(NC(=O)c2ccco2)c1` was tested. Which inhibition did it give?
**A.** 3.2% (inactive)

**Q.** Which inhibition does the source give for `COc1cc(OC)c(C2CC(=O)N3CN(c4ccccc4C)CSC3=C2C#N)cc1OC` (configuration not stated) here?
**A.** 73.1% (active)

**Q.** Which inhibition does the source give for `O=c1[nH]c2ccccc2c2nc3ccccn3c12` here?
**A.** 23.2% (inactive)

**Q.** For `O=C1N=C(N2CCN(c3ccccc3)CC2)S/C1=C/c1ccco1`, which inhibition is on record?
**A.** -5% (inactive)

**Q.** With `COc1ccc(N2C(=O)N(Cc3ccccc3F)c3ccccc3S2(=O)=O)cc1` as the molecule, how does the inhibition read?
**A.** -1.5% (inactive)

**Q.** With `CCc1ccccc1N1CSC2=C(C#N)C(c3ccccc3F)CC(=O)N2C1` (configuration not stated) as the molecule, how does the inhibition read?
**A.** 84.5% (active)

**Q.** For `Nc1c(C(=O)Nc2ccccc2)sc2nc3c(c(-c4ccco4)c12)CCCC3`, which inhibition is on record?
**A.** 2.1% (inactive)

**Q.** Which results are given for `Cn1c(N)c(C(=O)COC(=O)c2cc(-c3ccco3)nc3ccccc23)c(=O)n(C)c1=O`?
**A.** inhibition: 50.3% (inactive); inhibition [1]: 29.1%

**Q.** `CN(C)c1cccc(C(=O)OCC(=O)NC2CCCC2)c1` was tested. Which inhibition did it give?
**A.** 2.1% (inactive)

**Q.** How did the inhibition turn out when `COCCCNC(=O)c1cccn2c(=O)c3cc4ccccc4cc3nc12` was run?
**A.** -3.3% (inactive)

**Q.** For `O=C(Nc1cccc(NC(=O)c2sc3ccccc3c2Cl)c1)c1ccco1`, which inhibition is on record?
**A.** 12.7% (inactive)

**Q.** Which inhibition does the source give for `CCOC(=O)c1cc2c(N)c(C(=O)c3cc(C#N)c(SC)nc3C)sc2nc1C` here?
**A.** 8.2% (inactive)

**Q.** How did the inhibition turn out when `O=C(CCCn1c(=S)[nH]c2ccccc2c1=O)NC1CCCC1` was run?
**A.** -32.5% (inactive)

**Q.** For `CC(=O)Sc1nc(-c2ccccc2)[nH]c1S(=O)(=O)c1ccc(C)cc1`, which inhibition is on record?
**A.** 82.4% (active)

**Q.** How did the inhibition turn out when `Cc1[nH]n(-c2ccccc2)c(=O)c1C=Nc1ccc(S(N)(=O)=O)cc1` was run?
**A.** 0.1% (inactive)

**Q.** How did the inhibition turn out when `Cc1ccc(C2=CSC3=NNC4(CCCCC4)NN23)cc1` was run?
**A.** 8.9% (inactive)

**Q.** With `CC1CCN(CC(=O)Nc2cccc(Cl)c2)CC1` as the molecule, how does the inhibition read?
**A.** -2.2% (inactive)

**Q.** How did the inhibition turn out when `Cc1ccc(-n2c(=O)c3cc4c(=O)n(-c5ccc(C)c(C)c5)c(=O)c4c(C(=O)c4ccc(C(=O)O)cc4)c3c2=O)cc1C` was run?
**A.** 85% (active)
